The results in this text go back to PubChem BioAssay (NCATS).

“And” between values parts separate entries of the source, which are not always exact repeats. Equal values may be shown once. A number with no mark means an inactive call. Results filed as inconclusive are left out. The source made the active and inactive calls. Calls follow the shape of the dose curve; as a rule, active = well fitted curve in the direction sought with a large enough effect; inconclusive = small, poorly fitted or top-dose-only effect, or another doubt; inactive = no such curve, though single readings can be large; an effect the other way counts as inactive or inconclusive.

For assay [1], the target named is Glutathione peroxidase 1 (Homo sapiens) (UniProt P07203). Nature of the assay: Primary qHTS Assay for Inhibitors of Recombinant Selenoprotein Glutathione Peroxidase 1 (GPX1) (AID 1845191). Also: nearly all actives have a fitted effect of over 65% in size. As to activity, negative = inhibition: % is scaled to controls: 0 for no effect and ±100 for the full control effect. The essentials:
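10 nM GPX1 + cpd, 30 min RT; start w/ 1 mM GSH, 0.5 mM cumene hydroperoxide, 0.5 mM NADPH, 100 nM GR, 0.01% BSA; buffer 50 mM Tris-HCl pH 7.5, 2 mM EDTA, 150 mM NaCl; Fl 340/450, 0 & 15 min.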

Assay [2] deals with Phospholipid hydroperoxide glutathione peroxidase GPX4 (Homo sapiens) (UniProt P36969). Nature of the assay: Primary qHTS Assay for Inhibitors of Recombinant Selenoprotein Glutathione Peroxidase 4 (GPX4) (AID 1845192). Also: nearly all actives have a fitted effect of over 65% in size. Also: potency is read from the fitted curve at half-maximal effect. The essentials:
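NADPH consumption, followed by fluorescence at 340/450 nm between 0 and 15 min, reports GPX4 activity via coupled glutathione reductase (100 nM). Enzyme 200 nM was pre-exposed to compound 30 min; 0.5 mM cumene hydroperoxide and 1 mM GSH served as substrates.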
On the technique in general: Quantitative high-throughput screening tests each substance at several concentrations.

In assay [3] the target is Luciferin 4-monooxygenase (Photinus pyralis) (UniProt P08659). Nature of the assay: Primary firefly luciferase (FLuc) qHTS assay for identification of artifact compounds. (AID 1845220). Also: nearly all actives have a fitted effect of over 60% in size. The essentials:
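Compounds sat 15 min at room temperature with 10 uM luciferin and 10 uM ATP (pH 7.6 Tris acetate). Firefly luciferase (10 nM final) was then added, and luminescence was read 5 min later. Data normalized to no-enzyme and DMSO controls were Hill-fitted.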

Assay [4] can be described thus: Primary fluorescence-based thiol-reactive (MSTI) qHTS assay for identification of artifact compounds. (AID 1845221). Also: nearly all actives have a fitted effect of over 65% in size. Also: potency is read from the fitted curve at half-maximal effect.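 As to activity change, negative = thiol reactive: series mostly up to about 54 µM; thiol-reactive compounds lower the probe fluorescence signal.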 In outline:
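In PBS pH 7.4 with 2% DMSO, each compound met 4 uM MSTI for one hour at ambient temperature, shielded from light, before fluorescence detection.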

Assay [5] concerns Nanoluciferase (engineered Oplophorus gracilirostris luciferase). Nature of the assay: Primary Nanoluciferase (NLuc) qHTS assay for identification of artifact compounds. (AID 1845222).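 Also: series mostly up to about 54 µM; 0% = DMSO and -100% = no enzyme.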 The essentials: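 Luminescence from secreted NLuc (filtered, 1:55-diluted S16 cell medium) read 5 min after Nano-Glo substrate; compounds preincubated 15 min, RT. Hill fits of inhibition normalized to DMSO and no-enzyme.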

Sequence of Phospholipid hydroperoxide glutathione peroxidase GPX4 (Homo sapiens) (P36969 whole entry, looked up): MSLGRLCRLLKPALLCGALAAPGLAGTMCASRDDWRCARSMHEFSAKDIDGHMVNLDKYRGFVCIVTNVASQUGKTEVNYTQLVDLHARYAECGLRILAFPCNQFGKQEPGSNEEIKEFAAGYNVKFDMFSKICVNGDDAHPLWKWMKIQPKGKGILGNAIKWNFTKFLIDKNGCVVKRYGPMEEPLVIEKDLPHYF
Sequence of Glutathione peroxidase 1 (Homo sapiens) (P07203 whole entry, looked up): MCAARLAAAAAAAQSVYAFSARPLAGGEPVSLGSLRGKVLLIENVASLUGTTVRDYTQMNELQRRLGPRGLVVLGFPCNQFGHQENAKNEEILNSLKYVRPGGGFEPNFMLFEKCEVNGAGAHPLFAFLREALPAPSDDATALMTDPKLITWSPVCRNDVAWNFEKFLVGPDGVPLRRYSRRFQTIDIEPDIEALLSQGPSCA

For the compound `COc1cc(C#N)ccc1S(=O)(=O)Nc1ccc2c(c1)cc(C)c(=O)n2C`, the Potency result in assay [1], in assay [2], in assay [3], in assay [4] and in assay [5] was “inactive” in each case.

With `COc1cc(CN(CCN)C(=O)c2cccs2)ccc1OCc1ccccc1`, the Potency entry in assay [1], in assay [2], in assay [3], in assay [4] and in assay [5] was “inactive” each time.

Consider `C=C1/C(=C/C=C2\CCC[C@]3(C)[C@@H]([C@H](C)CC[C@@H](O)C(C)(C)O)CC[C@@H]23)C[C@@H](O)C[C@@H]1O`, for which the Potency entry in assay [1], in assay [2], in assay [3], in assay [4] and in assay [5] was “inactive” each time.

Turning to `CCCOc1ccc(S(=O)(=O)N2CCN(CCO)CC2)cc1-c1nc2c(CCC)cn(CC)c2c(=O)[nH]1`, the Potency entry in assay [1], in assay [2], in assay [3], in assay [4] and in assay [5] was “inactive” each time.

As for `CC1(C)CCCC2(C)C1C(=O)C=C(C(=O)O)C2(O)C(=O)O` (stereo not given), the Potency result in assay [1], in assay [2], in assay [3] and in assay [5] was “inactive” each time. Also, the Potency in assay [4] is 9470 nM (active).

`COCC(=O)NC/C=C/c1ccc2ncnc(Nc3ccc(Oc4ccc(C)nc4)c(C)c3)c2c1`: the Potency entry in assay [1], in assay [2], in assay [3], in assay [4] and in assay [5] was “inactive” in each case.

Consider `Cc1cc2c(c(=O)o1)C=C1CC[C@H]([C@H](C)Cn3cnc(=N)c4[nH]cnc43)C[C@@H]1O2`, for which the Potency entry in assay [1], in assay [2], in assay [3], in assay [4] and in assay [5] was “inactive” each time.

As for `Cc1nc(-c2cn3c(n2)-c2ccc(-c4cnn(C(C)(C)C(N)=O)c4)cc2OCC3)n(C(C)C)n1`, the Potency entry in assay [1], in assay [3], in assay [4] and in assay [5] was “inactive” each time. In addition, the Potency in assay [2] was 14.3 µM (active) and 20.2 µM (active).

With `CCC(CC)C(=O)OC12C(OC(=O)C(C)C)C(C)C3(O)C(C=C(CO)CC4(O)C(=O)C(C)=CC43)C1C2(C)C` (stereo not given), the Potency result in assay [1], in assay [2], in assay [3], in assay [4] and in assay [5] was “inactive” in each case.

`CC1OC2OC(=O)C3(C)CC4C5(CO5)C5=CC(=O)OC(C)(C)C5=CC(=O)C4(C)C(C1=O)C23` (stereo not given): the Potency entry in assay [1], in assay [2], in assay [3] and in assay [5] was “inactive” throughout. Also, in assay [4], the Potency was 1030 nM (active).

`CCCc1cc(C)[nH]c(=O)c1CNC(=O)c1cc(-c2ccnc(N3CCN(C)CC3)c2)cc2c1cnn2C(C)C`: the Potency entry in assay [1], in assay [2], in assay [3], in assay [4] and in assay [5] was “inactive” each time.

Consider `CC(=O)OC1CC2(C)C(CCC(C)C23Cc2c(O)cc(CO)c(C=O)c2O3)C(C)(C)C1O` (stereo not given), for which the Potency entry in assay [1], in assay [2], in assay [3], in assay [4] and in assay [5] was “inactive” throughout.

Take `Nc1ncnc2c1c(-c1ccc(Oc3ccccc3)cc1)nn2[C@@H]1CCCNC1`: the Potency result in assay [1], in assay [2], in assay [3], in assay [4] and in assay [5] was “inactive” in each case.

As to `CCC(C)CC(=O)OC1C(=O)C(CO)=CC(O)C1C(C)C` (stereo not given), the Potency result in assay [1], in assay [2], in assay [3], in assay [4] and in assay [5] was “inactive” in each case.

Consider `COc1cc(N2CCC(O)CC2)ccc1Nc1nc(Nc2ccccc2S(=O)(=O)C(C)C)c2[nH]cnc2n1`, for which the Potency entry in assay [1], in assay [2], in assay [3] and in assay [5] was “inactive” throughout. Moreover, the Potency in assay [4] was 1680 nM (active).

On to `COc1ccc2nccc(C(=O)CC[C@@H]3CCN(CC#Cc4cc(F)cc(F)c4F)C[C@@H]3C(=O)O)c2c1`, for which the Potency entry in assay [1], in assay [2], in assay [3], in assay [4] and in assay [5] was “inactive” throughout.

In the case of `CCC(C)C(=O)Oc1cc(C)ccc1C1(COC(=O)C(C)C)CO1` (stereo not given), the Potency result in assay [1], in assay [2], in assay [3], in assay [4] and in assay [5] was “inactive” throughout.

As for `CN(C)C(=O)C(=O)c1cn(C)c2cc(Cl)c(C(=O)N3CCC(Cc4ccc(F)cc4)CC3)cc12`, the Potency entry in assay [1], in assay [2], in assay [3], in assay [4] and in assay [5] was “inactive” each time.

Regarding `C[C@@H]1O[C@@H](O[C@H]2[C@H](OC(=O)[C@]34CCC(C)(C)C[C@H]3C3=CCC5[C@@]6(C)C[C@H](O)[C@H](O[C@@H]7O[C@H](C(=O)O)[C@@H](O)[C@H](O)[C@H]7O)[C@@](C)(CO)C6[C@H](O)C[C@@]5(C)[C@]3(C)C[C@H]4O)O[C@@H](CO)[C@@H]2O)[C@H](O)[C@H](O)[C@H]1O[C@@H]1OC[C@@H](O)[C@H](O[C@H]2OC[C@](O)(CO)[C@H]2O)[C@H]1O` (stereo not given in full), the results for the outcome in assay [1], in assay [2] and in assay [3] were “inactive [at 9.52 µM]”, “inactive [at 9.73 µM]” and “inactive [at 11.6 µM]”, respectively. Also, in assay [4], the activity change, negative = thiol reactive was 391% [at 11.5 µM]. Also, the activity, negative = inhibition in assay [5] was 1.66% [at 11.6 µM].

For the compound `Cc1cn(CCN2CCN(c3ccccc3-c3cc(C#N)cc(C(=O)NCCCN4CCCC4)c3)CC2)c2ccccc12`, the Potency result in assay [1], in assay [2], in assay [3], in assay [4] and in assay [5] was “inactive” in each case.

For `COC(=O)C1=COC(O[C@@H]2O[C@H](CO[C@@H]3O[C@H](COC(=O)/C=C\c4ccc(O)cc4)[C@@H](O)[C@H](O)[C@H]3O)[C@@H](O)[C@H](O)[C@H]2O)C2C(CO)=CCC12` (stereo not given in full), the Potency entry in assay [1], in assay [2], in assay [3], in assay [4] and in assay [5] was “inactive” in each case.

As for `CC(=O)O[C@@H]1CC[C@@]2(C)[C@H](CC[C@@H]3[C@@H]2C[C@H](OC(C)=O)[C@]2(C)[C@@H](C(C)=O)CC[C@@H]32)C1`, the Potency entry in assay [1], in assay [2], in assay [3], in assay [4] and in assay [5] was “inactive” throughout.
